The assay deals with Coelenterazine h 2-monooxygenase (Renilla reniformis) (UniProt P27652). In words: qHTS Assay for Inhibitors of Sea Pansy Luciferase from the GSK Published Protein Kinase Inhibitor Set. The source says: FLuc (firefly luciferase) is the prototypical bioluminescent reporter gene from Photinus pyralis.[1] The enzyme catalyzes the oxidation luciferin via luciferin-AMP to produce light. FLuc is used in cell-based reporter gene-based assays for screening small molecule chemical libraries. However, small molecule luciferase inhibitors present in most large chemical libraries are often enriched in the output of high throughput screens using this reporter sometimes complicating interpretation and candidate selection.
RLuc is a bioluminescent reporter gene luciferase from Renilla reniformis, also known as the sea pansy. RLuc uses the luciferin substrate coelenterazine. […]
Three microliters containing renilla luciferase substrate in buffer (final concentrations: 50mM Tris acetate, pH 7.5, 100uM NaCl, 0.01% Tween-20, 0.05% BSA, 5uM coelenterazine h) are dispensed into each well of a Greiner white, solid-bottom 1536-well format plate using a flying reagent dispenser (FRD). These assay plates were then treated with 23nL of compound or DMSO using a Kalypsys pin tool, which allows for delivery of a 7-point interplate titration of each compound to the assay plate (quantitative HTS), with final compound concentrations ranging from approximately 60uM to 300pM. […] Luciferase activity was then measured using an Envision plate reader (PerkinElmer), with an average incubation time of 2 min.

Drawing on PubChem BioAssay AID652015 (National Center for Advancing Translational Sciences (NCATS), 2013), this text covers outcome for one compound.

Records with an inconclusive call do not appear. Activity calls are given as the source filed them. The call rests on the fitted dose curve; in most records, active means well fitted inhibition curve with a large enough effect; inconclusive means small, poorly fitted or top-dose-only effect; inactive means no such curve, though single readings can be large or run the other way.

Sequence of Coelenterazine h 2-monooxygenase (Renilla reniformis) (P27652 whole entry, looked up): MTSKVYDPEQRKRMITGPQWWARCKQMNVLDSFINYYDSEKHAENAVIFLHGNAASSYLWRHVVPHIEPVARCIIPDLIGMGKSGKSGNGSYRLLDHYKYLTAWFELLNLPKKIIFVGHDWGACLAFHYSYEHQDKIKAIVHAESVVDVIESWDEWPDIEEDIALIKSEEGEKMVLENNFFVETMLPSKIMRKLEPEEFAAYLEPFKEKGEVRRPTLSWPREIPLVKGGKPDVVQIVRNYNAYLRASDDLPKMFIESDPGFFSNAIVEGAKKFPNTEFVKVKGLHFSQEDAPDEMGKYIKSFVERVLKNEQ

On to `CNC(=O)Oc1cc(C)c(C=Cc2cncc(C(=O)NC)c2)c(C)c1`, for which the compound was classed as inactive.
